Screening results (PubChem BioAssay)
Shown are actives, neighbours in structure and some others; about 9.2% of the full set was active somewhere.
NPC1 prom act = activators of NPC1 promoter; 2.4% of 320,000 active; Huh7 NPC1 promoter luciferase reporter, 24 h; Potency, µM (highest dose often 9.22 µM), for the others: at the highest dose activation, actives largely listed as activators; also: % of control where 0% means no effect; nearly all actives have a fitted effect of over 60% in size
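Compounds in DMSO were transferred onto Huh7 NPC1-luciferase reporter cells pre-incubated 2 h; after 24 h at 37 °C, Amplite reagent was dispensed and luminescence recorded 10 min later.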
FLuc modulator = inhibits or activates purified firefly luciferase, miR-21 counter-screen; Potency, µM (titrated, usually from 57.5 µM), for the others: at the top dose activity change, negative = inhibition, most hits filed as inhibitors; AID 588342; 6.9% of 360,000 active; purified FLuc, Km substrates, luminescence inhibition; P08659;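 also: plate controls were vehicle for no effect and reference inhibitor for full effect; nearly all actives have a fitted effect of over 55% in size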
Target sequence (P08659 whole entry, looked up): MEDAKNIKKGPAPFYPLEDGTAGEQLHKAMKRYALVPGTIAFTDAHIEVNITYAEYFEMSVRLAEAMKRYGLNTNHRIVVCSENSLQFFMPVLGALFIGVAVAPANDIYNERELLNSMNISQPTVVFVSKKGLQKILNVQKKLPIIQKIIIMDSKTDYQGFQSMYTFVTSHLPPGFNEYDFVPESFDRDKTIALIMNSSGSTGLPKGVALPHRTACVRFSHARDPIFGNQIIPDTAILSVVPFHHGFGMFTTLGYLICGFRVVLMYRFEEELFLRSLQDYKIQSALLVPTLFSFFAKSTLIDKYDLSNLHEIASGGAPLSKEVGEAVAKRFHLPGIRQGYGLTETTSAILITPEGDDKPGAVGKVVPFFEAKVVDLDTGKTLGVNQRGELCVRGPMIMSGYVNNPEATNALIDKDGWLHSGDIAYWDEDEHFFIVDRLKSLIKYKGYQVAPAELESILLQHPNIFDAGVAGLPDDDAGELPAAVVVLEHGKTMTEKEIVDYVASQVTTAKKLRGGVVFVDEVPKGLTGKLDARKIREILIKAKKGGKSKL
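Biochemical qHTS of compounds, final roughly 60 µM downward over six points, against 10 nM purified firefly luciferase using Km concentrations of substrates (10 uM D-luciferin, 10 uM ATP) in Tris acetate pH 7.5 buffer; luminescence output.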
ELG1 repair inh = blocks ELG1-dependent DNA repair in HEK293T cells; HEK293T ELG1-luciferase reporter, luminescence, 16 h; DNA damage induced by 5-fluorouridine; Potency, µM (top dose mostly 46.1 µM), for inactives: at the highest dose activity change, negative = inhibition, most hits filed as inhibitors; 2.3% of 330,000 active; AID 504467; also: % is scaled to controls: 0 for no effect and ±100 for the full control effect; nearly all actives have a fitted effect of over 55% in size
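Overnight (16 hr) co-exposure of 2,000 cells/well to 5-fluorouridine and compound at 37 °C preceded detection. Luciferase was quantified via ONE-Glo luminescence; loss of signal denotes inhibition.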
Rab9 promoter act = activators of Rab9 promoter; Potency, µM (series often up to 9.22 µM), for inactives: at the top dose activation, negative = inhibition, actives largely listed as activators; Huh7 Rab9 promoter-luciferase reporter, luminescence, 24 h; AID 485297; 2.8% of 320,000 active; also: % of control where 0% means no effect; nearly all actives have a fitted effect of over 60% in size
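Stable Rab9-luc Huh7, 1500 cells/well, 2 h settle; cmpd in DMSO, 24 h, 37 °C/5% CO2; luciferase reagent 10 min RT; luminescence.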
ELG1 genotoxic = induces genotoxicity in HEK293T cells with luciferase-tagged ELG1; HEK293T ELG1-luciferase reporter, luminescence, 16 h; Potency, µM (series often up to 46 µM), inactives show at the top dose activity change, positive = activation, hits mostly activators; 1.3% of 330,000 active; AID 504466; also: % of control where 0% means no effect; nearly all actives have a fitted effect of over 60% in size
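DMSO vehicle served as control against compound-treated ELG1-luciferase HEK293T cells; exposure lasted 16 hr at 37 °C and 5% CO2, followed by ONE-Glo luminescence detection after 30 min.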
SMN2 splice up = SMN2 splice variant enhancement | 2.8% of 210,000 active | Potency, µM (highest dose often 46.1 µM), without a hit: at the top dose activity change, positive = activation, most hits filed as activators | HEK293 SMN2-luciferase splicing reporter, luminescence, 30-36 h; also: % of control where 0% means no effect; nearly all actives have a fitted effect of over 55% in size
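HEK293 cells carry an SMN2 minigene-luciferase reporter in which exon 7 inclusion puts luciferase in frame. Cells were seeded at 2000 cells/well, attached for 10-12 hours, then exposed to compounds for 30-36 hours at 37C before ONE-Glo luminescence.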
Active calls of the source: *; ? = inconclusive; · = no result shown; [ ] = dose if it differs, or a comment. Calls follow the shape of the dose curve; as a rule, active = well fitted curve in the direction sought with a large enough effect; inconclusive = small, poorly fitted or top-dose-only effect, or another doubt; inactive = no such curve, though single readings can be large; an effect the other way counts as inactive or inconclusive. Potency is read from the fitted curve at half-maximal effect.

SMILES	NPC1 prom act	FLuc modulator	ELG1 repair inh	Rab9 promoter act	ELG1 genotoxic	SMN2 splice up
COc1ccc(CNC(=O)C(c2ccco2)N(Cc2ccccc2)C(=O)Cc2cccs2)cc1 (stereo not given)	-1%	0%	18µM*	-1%	-10%	12%
CCc1ccccc1NC(=O)CSc1nc2c(oc3ccccc32)c(=O)n1-c1ccccc1F	·	-1%	·	·	·	-11%
CC1=NN(c2ccccc2)C(=O)/C1=C\N1CC(C)OC(C)C1 (stereo not given)	1%	?	-2%	-6%	3%	14%
O=C(N/N=C/c1cccs1)c1cc(-c2ccncc2)nc2ccccc12	-8%	?	-22%	-16%	5%	-22%
CCOc1ccc(Nc2cc(C)c3ccccc3n2)cc1	21%	17µM*	?	?	11%	·
COc1ccc(Cl)cc1S(=O)(=O)N1CCN(Cc2cccc(F)c2)CC1	·	-1%	·	·	·	·
O=C(Cc1ccccc1)c1ccc(Cl)cc1	-2%	?	3%	0%	4%	·
Cn1c(=O)c2c(nc(N3CCCCC3)n2CCSc2nc3ccccc3s2)n(C)c1=O	-8%	-1%	-23%	2%	-7%	-13%
CC1CCc2c(sc3nc(CSc4nnnn4C)[nH]c(=O)c23)C1 (stereo not given)	4%	?	16%	3%	7%	·
COc1ccc(CCNC(=O)CCNC(=O)N2CC(=O)Nc3ccccc32)cc1OC	-4%	-3%	?	-1%	1%	·
COc1ccc2c(c1)Cc1sc(NC(=O)c3cccs3)nc1-2	4µM*	?	?	2.8µM*	?	?
CN(/N=C/c1ccncc1)C1=NCCN1	-3%	-2%	6%	8%	0%	·
Cc1c(-c2nc(-c3ccc4c(c3)OCO4)no2)nnn1-c1ccc(C(C)C)cc1	·	2%	·	·	·	·
O=C(c1ccco1)N1CCN(C(=O)c2cnn3c(C(F)(F)F)cc(-c4cccs4)nc23)CC1	-7%	7%	5.8µM*	1%	-11%	·
CCc1nc(OCc2ccco2)c2sc3nc4c(cc3c2n1)COC(C)(C)C4	-1%	-20%	?	0%	-2%	·
c1ccc(-c2nccc(-c3ccc4c(c3)OCO4)n2)cc1	?	19µM*	?	?	?	?
C/C(=N\NC(=O)CSCc1ccccc1Cl)c1cc(O)ccc1O	-23%	19µM*	18µM*	-22%	?	·
Cc1ccc(CNC(=O)C(C)n2nc(C)c3sc4ccccc4c3c2=O)cc1 (stereo not given)	·	13µM*	·	·	·	·
COc1cc(NC(=O)C2=CC(c3ccc(F)cc3)=NS(=O)(=O)N2C)cc(OC)c1OC	·	1.3µM*	·	·	·	·
Cc1nn(CCO)c2ncc(C(=O)c3cc(F)ccc3O)cc12	-5%	-2%	-3%	-4%	3%	·
O=c1c(-c2ccc3c(c2)OCCO3)coc2cc(O)cc(O)c12	1.8µM*	4.8µM*	?	?	2.5µM*	6.3µM*
CCCCN(C)CCNC(=O)c1cc(=O)[nH]c2ccc(S(=O)(=O)N3CCCCCC3)cc12	·	-1%	·	·	·	·
O=C(COc1ccc(S(=O)(=O)N2CCCC2)cc1)NCc1cccnc1	2%	0%	12%	9%	-1%	·
O=C(N/N=C/c1ccccc1OC(=O)c1ccc2c(c1)OCO2)c1ccccc1	0%	?	?	-7%	?	·
O=C(/C=C/c1ccccc1)Nc1cccnc1Cl	2.2µM*	12µM*	?	2.2µM*	18µM*	·
SMILES	NPC1 prom act	FLuc modulator	ELG1 repair inh	Rab9 promoter act	ELG1 genotoxic	SMN2 splice up
O=C(CN1Cc2ccccc2C1=O)Nc1ccc2c(c1)OCCO2	30%	24µM*	?	?	5%[9.26 µM]	·
Cc1csc2nc(CSc3ccc(Cl)cc3)cn12	2.5µM*	5.4µM*	?	2.5µM*	?	5µM*
CCC(C)C(=O)Nc1ccc(OC)cc1[N+](=O)[O-] (stereo not given)	-3%	3%	?	-4%	5%	0%
Cc1ccc(C(=O)COC(=O)c2cc(Cl)nc3ccccc23)cc1C	-6%	15µM*	-3%	-7%	0%	-6%
Cc1ccc(NC(=O)Cc2nc(CSc3nnc(-c4ccc5c(c4)OCO5)o3)cs2)cc1	?	8.5µM*	?	?	4%	1%
CCOc1ccc(NC(=O)c2ccc3[nH]c(C)c(C)c3c2)cc1	·	13µM*	·	·	·	·
Cc1cccc(N(CC(=O)NCCSc2ccc(Cl)cc2)S(C)(=O)=O)c1C	·	-17%	·	·	·	-3%
COc1ccc2nc(NNC(=O)c3cc(=O)c4ccccc4o3)sc2c1	16%	2.7µM*	16%	20%	6%	·
O=c1c2ccccc2nnn1CSc1nnc2ccccn12	3.5µM*	15µM*	?	3.2µM*	18µM*	13µM*
CN(C)c1ccc(/C=C/c2ccc3ccccc3n2)cc1	-18%	0.067µM*	?	?	?	·
CCOC(=O)c1c(CSc2nc(C)cc(C)c2C#N)n(C)c2cc(Br)c(OC(C)=O)cc12	-21%	-2%	?	-9%	10%	-59%
Cc1onc(-c2c(Cl)cccc2Cl)c1C(=O)Nc1nccs1	0%	3%	23µM*	-2%	-22%	·
O=C1C=C(c2ccc(-c3ccccc3)c(F)c2)C[C@@H](c2ccc(Cl)cc2)C1	0%	-8%	-3%	-3%	-1%	·
O=C1CCS/C(=N\N=C\c2ccc(Cl)cc2Cl)N1	?	19µM*	?	?	?	·
COc1ccc(/C=C/C(=O)c2ccccc2O)cc1	19%	0.27µM*	?	24%	16µM*	·
Cc1scc(C(=O)N/N=C/c2ccco2)c1C	?	11µM*	?	2.8µM*	?	11µM*
CN(C)c1ccc(NC(=O)CCn2c(=S)oc3ccccc32)cc1	13%	4.3µM*	12%	17%	16%	1%
O=C(N/N=C/c1ccc[nH]1)c1ccc(O)cc1	-22%	?	?	11%	12%	·
O=C(COC(=O)C12CC3CC(CC(O)(C3)C1)C2)Nc1cccc(Br)c1	1%	13µM*	19%	-2%	2%	·
CCOc1ccc2nc(N3CCC(C(=O)NC4CCCCC4)CC3)sc2c1	24%	?	21%	15%	4%	·
CCOC(=O)c1ccc(NC(=O)Nc2ccc(F)cc2)cc1	20%	11µM*	?	18%	10%	4%
